Measured values as given in PubChem BioAssay AID434968 (Broad Institute, 2010).
Among all 2,100 compounds or so, about 1,800 (86%) were called active. So high a share suggests a set chosen from earlier hits. These entries were drawn from the full list. Unmarked numbers belong to inactive results. How the calls were made is not given here.

Test: counter-screen GFP chromophore formation inhibition, dose response, counter-screen, biochemical, fluorescence, homogeneous (AID 434968)
Conditions: cell-free GFP chromophore formation

Which EC50 does the source give for `O=C(CCl)N(Cc1cccc([N+](=O)[O-])c1)c1cccc(Cl)c1` here?
Its EC50 is 3.06 µM (active).

For `Cc1ccccc1C(CC(=O)c1cccs1)C(C#N)C#N` (stereo not drawn), which EC50 is on record?
The EC50 was 2.18 µM (active).

Which EC50 does the source give for `COc1ccc(C2NC(=S)NC3=C2CCc2ccccc23)cc1OC` (stereo not drawn) here?
The EC50 was 22.7 µM (active).

Which EC50 does the source give for `Cc1oc2c(c1C(=O)N1CCOCC1)C(=O)c1ccccc1C2=O` here?
Its EC50 is 3.63 µM (active).

Which EC50 does the source give for `Cc1nc2ccccc2nc1N/N=C/c1ccc(O)cc1O` here?
Its EC50 is > 38 µM.

Which EC50 does the source give for `CC(C)OC(=O)CN1C(=O)C(=O)c2ccccc21` here?
The EC50 was 22.5 µM (active).

Which EC50 does the source give for `Cc1nn(Cc2ccccc2)c2c1C(c1ccccc1)C(C#N)=C(N)O2` (stereo not drawn) here?
The EC50 was 15.2 µM (active).

Which EC50 does the source give for `Cc1[nH]n(C)c(=O)c1C(=O)c1c(-c2c(Cl)cccc2Cl)noc1C` here?
The EC50 was 12.1 µM (active).

For `CCCc1[nH]nc2c1C(c1ccc(OC(=O)c3ccco3)cc1)C(C#N)=C(N)O2` (stereo not drawn), which EC50 is on record?
Its EC50 is 25.1 µM (active).

With `Cc1ccc(CNC(=O)CCN2C(=O)[C@@H]3Cc4ccccc4CN3C2=O)cc1` as the molecule, how does the EC50 read?
Its EC50 is > 38 µM.

With `Cc1cc(C)n2nc(CNS(=O)(=O)c3c(F)c(F)c(F)c(F)c3F)nc2n1` as the molecule, how does the EC50 read?
Its EC50 is 10 µM (active).

With `O=C(O)CSc1c2c(nc3cc(C(=O)Nc4cccc(C(F)(F)F)c4)ccc13)CCCC2` as the molecule, how does the EC50 read?
The EC50 was 15.6 µM (active).

For `CCOC(=O)c1c(C)[nH]c2c1-c1ccccc1C(=O)C2=O`, which EC50 is on record?
The EC50 was 2.58 µM (active).

With `Oc1c(Cl)cc(Cl)c(Cl)c1Cc1c(O)c(Cl)cc(Cl)c1Cl` as the molecule, how does the EC50 read?
The EC50 was 7.06 µM (active).

Which EC50 does the source give for `CCOc1ccc(C(c2c(C)[nH][nH]c2=O)c2c(C)[nH][nH]c2=O)cc1OCC` here?
The EC50 was 0.386 µM (active).

With `O=C(Cc1cc(=O)[nH][nH]1)N/N=C/c1ccccc1[N+](=O)[O-]` as the molecule, how does the EC50 read?
The EC50 was 10.3 µM (active).

Which EC50 does the source give for `CC(CCn1cccn1)NC(=O)CCc1nnc(CCc2ccccc2)o1` (stereo not drawn) here?
The EC50 was > 38 µM.

Which EC50 does the source give for `COc1ccccc1-n1nnnc1S(=O)(=O)Cc1ccc(Cl)cc1` here?
Its EC50 is 27.2 µM (active).

For `O=C(c1ccc(Cl)cc1)n1cnc2ccccc21`, which EC50 is on record?
Its EC50 is 22.1 µM (active).

Which EC50 does the source give for `COC(=O)CC1=NN(c2nc(C)cc(C)n2)C(=O)C1` here?
Its EC50 is > 38 µM.

For `COc1ccc(S(=O)(=O)/N=C2\C=C(NS(=O)(=O)c3ccccc3)C(=O)c3ccccc32)cc1`, which EC50 is on record?
The EC50 was 3.05 µM (active).

Which EC50 does the source give for `Cc1[nH][nH]c(=O)c1C(c1ccc2c(c1)OCO2)c1c(C)[nH][nH]c1=O` here?
The EC50 was 0.426 µM (active).

Which EC50 does the source give for `Cc1ccc(Nc2cc(C)nc3c(C)ccc([N+](=O)[O-])c23)cc1` here?
Its EC50 is 12 µM (active).

Which EC50 does the source give for `CCCCCCCCCCOC(=O)Cn1c(COc2cccc(OC)c2)[n+](C)c2ccccc21` here?
Its EC50 is 10.4 µM (active).

With `Cc1ccc(SCC2=NNC(=O)C2)cc1` as the molecule, how does the EC50 read?
The EC50 was 6.33 µM (active).

Which EC50 does the source give for `N#Cc1c(N)n(CCOC(=O)c2ccc(Cl)cc2)c2nc3ccccc3nc12` here?
The EC50 was 2.69 µM (active).

With `Cc1oc2cc([N+](=O)[O-])c(O)c([N+](=O)[O-])c2c1C(=O)c1ccc(Br)cc1` as the molecule, how does the EC50 read?
The EC50 was 19.5 µM (active).

With `O=C1/C(=C/c2ccc3c(c2)OCO3)CCC/C1=C\c1ccc2c(c1)OCO2` as the molecule, how does the EC50 read?
Its EC50 is > 38 µM.

With `COc1ccc2c(c1)C(=C(C#N)C#N)C(=O)N2CCc1ccccc1` as the molecule, how does the EC50 read?
The EC50 was > 38 µM.

With `COC(=O)c1sc(-c2ccc(C(C)(C)C)cc2)cc1NC(=O)/C=C/C(=O)O` as the molecule, how does the EC50 read?
Its EC50 is 4.26 µM (active).

For `CSc1nnc(NC(=O)c2nc(S(=O)(=O)Cc3ccc(C)cc3)ncc2Cl)s1`, which EC50 is on record?
Its EC50 is 17 µM (active).

Which EC50 does the source give for `COc1ccc(-c2[nH]nc3c2C(c2ccncc2)C(C#N)=C(N)O3)cc1` (stereo not drawn) here?
The EC50 was 21.3 µM (active).

Which EC50 does the source give for `CCN(CC)c1ccc2oc(=O)c(C)nc2c1` here?
Its EC50 is 13.6 µM (active).

For `CC1=NN(Cc2ccccc2)C(=O)/C1=C/c1ccc(N(C)C)cc1`, which EC50 is on record?
Its EC50 is 3.59 µM (active).

Which EC50 does the source give for `CCOC(=O)N1CCC(c2cc(=O)n(-c3ccccc3)[nH]2)CC1` here?
The EC50 was 7.17 µM (active).

Which EC50 does the source give for `COc1ccc(-c2csc(Nc3ccc(O)cc3)n2)cc1` here?
Its EC50 is > 38 µM.

For `CCCCOC(=O)CNc1nnc(SCC(=O)OCC)[nH]c1=O`, which EC50 is on record?
The EC50 was 11.3 µM (active).

With `CCOc1c(Br)cc(/C=C2\C(=O)N(CCC#N)N=C2C)cc1OC` as the molecule, how does the EC50 read?
Its EC50 is 3.7 µM (active).
